# Assay results from publication PMC4336329 (PLoS ONE, 2015).
# Out of some 310,000 compounds screened, about 2,200 (0.71%) showed an effect of 50% or more. The effect is printed as a negative number. Shown is part of a subset that was picked to be rich in strong results.
# Target: human ether-à-go-go-related gene (hERG) potassium channel (human, UniProt Q12809)
# Experiment: primary screen, population patch clamp on CHO cells stably expressing hERG; higher = less effect of the substance
# human ether-à-go-go-related gene (hERG) potassium channel, sequence (Q12809 whole entry, looked up): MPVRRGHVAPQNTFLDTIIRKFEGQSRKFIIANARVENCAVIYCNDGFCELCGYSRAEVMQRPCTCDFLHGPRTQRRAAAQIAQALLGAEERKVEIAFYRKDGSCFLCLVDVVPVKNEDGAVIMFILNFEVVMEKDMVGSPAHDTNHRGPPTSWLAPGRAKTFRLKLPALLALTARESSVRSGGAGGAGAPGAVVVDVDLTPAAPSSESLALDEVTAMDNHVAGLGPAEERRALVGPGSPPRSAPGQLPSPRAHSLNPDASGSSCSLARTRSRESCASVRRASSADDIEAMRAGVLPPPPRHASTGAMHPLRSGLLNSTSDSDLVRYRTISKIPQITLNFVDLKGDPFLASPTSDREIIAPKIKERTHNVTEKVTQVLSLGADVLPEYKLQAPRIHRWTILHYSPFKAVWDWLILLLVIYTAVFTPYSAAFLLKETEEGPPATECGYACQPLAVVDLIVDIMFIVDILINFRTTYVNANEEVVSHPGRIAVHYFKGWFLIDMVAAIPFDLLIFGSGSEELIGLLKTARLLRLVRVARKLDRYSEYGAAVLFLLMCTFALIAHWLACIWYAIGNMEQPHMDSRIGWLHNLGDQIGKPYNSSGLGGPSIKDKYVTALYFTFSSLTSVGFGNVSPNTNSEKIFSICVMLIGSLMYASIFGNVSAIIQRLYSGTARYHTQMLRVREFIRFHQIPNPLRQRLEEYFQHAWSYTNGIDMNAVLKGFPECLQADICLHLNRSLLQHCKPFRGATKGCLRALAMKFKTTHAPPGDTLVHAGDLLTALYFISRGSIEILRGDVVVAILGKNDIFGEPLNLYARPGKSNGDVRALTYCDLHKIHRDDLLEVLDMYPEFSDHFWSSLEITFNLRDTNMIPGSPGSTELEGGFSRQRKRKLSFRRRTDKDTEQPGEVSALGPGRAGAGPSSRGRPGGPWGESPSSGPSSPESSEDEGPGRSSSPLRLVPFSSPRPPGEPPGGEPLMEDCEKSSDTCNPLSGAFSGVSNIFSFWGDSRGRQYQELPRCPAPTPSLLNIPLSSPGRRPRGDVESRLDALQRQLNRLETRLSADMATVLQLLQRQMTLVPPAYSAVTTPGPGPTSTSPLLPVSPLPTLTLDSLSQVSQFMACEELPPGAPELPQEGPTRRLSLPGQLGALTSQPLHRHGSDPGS
row,Structure (SMILES),"hERG current change (%, negative = inhibition) at 1uM"
1,Cc1ccc(NC(=O)c2cc(NC(=O)C3CC=CCC3C(=O)O)ccc2N2CCOCC2)cc1Cl (stereo not shown),5.76%
2,O=C(CCc1nc(-c2ccccc2Cl)no1)NC1CCCC1,1.7%
3,O=C(NCc1ccco1)C(=O)NCC1OCCCN1S(=O)(=O)c1ccc(F)cc1 (stereo not shown),10%
4,Cc1ccccc1CN1C[C@@H]2C[C@@H](c3cn[nH]c3-c3ccc(F)cc3)N3CCC[C@@]23C1=O,-12.9%
5,CC(C)c1ccccc1OS(N)(=O)=O,4.02%
6,NS(=O)(=O)c1ccc(NC(=O)CSc2nc(Nc3ccccc3)nc(N3CCOCC3)n2)cc1,24.9%
7,Cc1ccc(SCCOCCN2CCc3ccccc3C2)cc1,-6.57%
8,Cc1cc(C)n(CCCN2CCC(C(=O)Nc3cccc(-c4cccc(F)c4)c3)CC2)n1,-59.9%
9,O=C(O)C(=O)O.c1ccc(-c2ccccc2OCCN2CCCCC2)cc1,-4.98%
10,Cc1cccc(NC(=O)CNC(=O)COc2ccc(C(=O)c3ccc(F)cc3)cc2)c1C,1.92%
11,N=c1c2c(ncn1Cc1ccco1)Oc1cc(O)ccc1C2c1ccccc1 (stereo not shown),-69.5%
12,CC(=O)Cc1ccccc1OCC(=O)O,18.9%
13,O=C(c1ccc(-n2cccc2)cc1)N1CCOCC1,7.49%
14,Cc1cccc(NC(=O)CN2CCN(CC(=O)NCc3ccc(Cl)cc3Cl)CC2)c1C,4.8%
15,COc1ccc(C2NCCc3[nH]cnc32)cc1 (stereo not shown),0.887%
16,Cc1ccc(CN2CCN(Cc3c(C)nn(C(C)C)c3C)CC2CCO)o1 (stereo not shown),10.6%
17,O=C(C/C(=N\NC(=O)c1ccccc1Br)C(F)(F)F)c1cccs1,3.65%
18,C/C(=N\O)C(=O)NCCN(C)C,13.6%
19,O=C(c1cc([N+](=O)[O-])ccc1N1CCCCC1)N1CCc2ccccc21,8.63%
20,CCCCc1ccc(NC(=O)C(=O)NCCN2CCN(Cc3ccc([N+](=O)[O-])cc3)CC2)cc1,-6.8%
21,O=C(Nc1ccccc1)N1CCn2c(nc3ccccc32)C1,-6.18%
22,CCN1/C(=C/c2ccc3ccccc3[n+]2CCCS(=O)(=O)[O-])C=Cc2cc(C)ccc21,13%

row,Structure (SMILES),"hERG current change (%, negative = inhibition) at 1uM"
1,CCOc1ccccc1Nc1nc(N)nc(CN(C)C2CCCCC2)n1,-54.3%
2,S=C1NC(c2ccccc2)N2C(=S)NC(c3ccccc3)N12 (stereo not shown),3.38%
3,COc1cccc(C(=O)N(C)CC2CCN(CCc3cccc(C(F)(F)F)c3)CC2)c1,-70.3%
4,CCC12CCCN3CCc4c(n(c5ccccc45)C(O)(C(=O)OC)C1)C32 (stereo not shown),-2.18%
5,Cl.c1ccc2c(c1)N1CCCN=C1N2CCN1CCCCC1,-26.2%
6,Cc1ccc(CSc2nc3ccccc3c(=O)n2CCCC(=O)NCc2ccco2)cc1,1.62%
7,Cc1cc(C(C)(C)C)ccc1OCCN(C)C,-15.1%
8,c1ccc(CSc2ccc3nnc(-c4ccccn4)n3n2)cc1,-26.6%
9,CCOC(=O)C1(CCc2ccccc2)CCN(C2CCSCC2)CC1,-80.7%
10,COc1cccc(/C=C2\SC(N)=NC2=O)c1OS(=O)(=O)c1ccccc1,2.6%
11,CCOC(=O)C1CCCN(c2nc(C)nc3c2oc2ccccc23)C1.Cl (stereo not shown),8.69%
12,CC(=O)c1cccc(OCC(O)CNCCc2ccc(Cl)cc2)c1 (stereo not shown),10.6%
13,O=S(=O)(c1ccccc1)N1CCC(O)(CN2CCN(c3ccccc3)CC2)CC1,14.8%
14,CCN(CC)CCCNC(=O)c1sc2nc(-c3ccc(F)cc3)cn2c1C,-55.5%
15,O=C(Cn1ncc2c1-c1ccccc1OC2)N1CCN(Cc2ccccc2)CC1,-58%
16,C#CCOCCOCCOCCNc1nc(N2CCN(C(=O)[C@H](CCC(=O)O)n3cc(C(N)Cc4ccc(O)cc4)nn3)CC2)nc(N2CCN(C(=O)[C@H](CCC(=O)O)n3cc(C(N)Cc4ccc(O)cc4)nn3)CC2)n1.Cl (stereo partly shown),12.3%
17,CN(C)c1ccc(/C=N/NC(=O)C(O)(c2ccccc2)c2ccccc2)o1,-5.86%
18,Cc1ccc2c(c1)nnn2C1CCN(CC(=O)N2CCN(c3ccc(F)cc3)CC2)CC1,-52.5%
19,CCCN(C(=O)CCl)C1=CCCCC1,26.6%
20,O=C(O)c1nn(-c2cccc(C(F)(F)F)c2)ccc1=O,15.1%
21,c1cnc2ccc(C(c3nnnn3C3CCCCC3)N3CCCCC3)cc2c1 (stereo not shown),1.89%
